Source: PubChem BioAssay (National Center for Advancing Translational Sciences (NCATS))
Rango release inh: inhibitors of RanGTP-induced Rango-importin beta complex dissociation | AID 540253 | O95149+P62826 | Potency, µM (highest dose often 46.1 µM) | actives 0.071% (n = 340,000) | Biochemical FRET Rango-importin beta, RanGTP-induced dissociation; also: nearly all actives have a fitted effect of over 45% in size
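Rango FRET biosensor (snurportin-1 IBB flanked by N-terminal EYFP and C-terminal CFP10) at 0.1 uM, with 0.25 uM importin beta in PBS, 1mM DTT, 0.02% Tween-20, 0.1% BSA. 0.6 uM Ran, 2mM GTP and 0.2 uM RCC1 were then added for 45 min at room temperature. Inhibition read as loss of FRET rise.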
Rango-impB inh: inhibitors of Rango-importin beta complex formation | Q14974 | Rango CFP/YFP FRET sensor + importin beta, 45 min | Potency, µM (highest dose often 92.2 µM) | actives 0.031% (n = 340,000); also: nearly all actives have a fitted effect of over 15% in size
Target sequence (Q14974 whole entry, looked up): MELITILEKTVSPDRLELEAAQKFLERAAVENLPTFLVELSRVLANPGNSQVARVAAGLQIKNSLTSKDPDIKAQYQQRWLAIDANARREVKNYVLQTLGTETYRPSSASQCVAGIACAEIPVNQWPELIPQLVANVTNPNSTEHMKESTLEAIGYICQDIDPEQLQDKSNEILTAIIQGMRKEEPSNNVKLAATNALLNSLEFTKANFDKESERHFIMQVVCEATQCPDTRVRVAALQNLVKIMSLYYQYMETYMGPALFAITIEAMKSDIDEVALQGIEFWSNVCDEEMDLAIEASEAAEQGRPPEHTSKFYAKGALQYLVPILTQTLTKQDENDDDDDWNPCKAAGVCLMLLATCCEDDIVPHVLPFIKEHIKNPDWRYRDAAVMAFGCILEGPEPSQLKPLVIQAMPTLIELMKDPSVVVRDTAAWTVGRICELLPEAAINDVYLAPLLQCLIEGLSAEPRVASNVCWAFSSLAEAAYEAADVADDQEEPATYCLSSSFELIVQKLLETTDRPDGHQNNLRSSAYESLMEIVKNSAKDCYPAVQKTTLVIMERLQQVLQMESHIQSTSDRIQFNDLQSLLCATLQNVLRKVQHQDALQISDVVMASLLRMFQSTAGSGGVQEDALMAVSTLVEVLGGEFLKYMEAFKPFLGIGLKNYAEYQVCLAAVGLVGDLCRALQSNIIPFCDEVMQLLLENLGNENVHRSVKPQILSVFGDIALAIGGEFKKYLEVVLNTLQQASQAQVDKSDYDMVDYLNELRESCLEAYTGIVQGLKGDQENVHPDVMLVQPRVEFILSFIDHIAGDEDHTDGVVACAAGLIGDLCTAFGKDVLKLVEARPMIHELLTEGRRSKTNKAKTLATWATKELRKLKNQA
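Inhibition scored from the CFP 486 nm/YFP 530 nm FRET ratio 45 min after adding 0.125 microM importin beta to 50 nM Rango biosensor preincubated 5 min with compound (room temperature, PBS with DTT, Tween-20, BSA). No-importin wells as positive control.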
PTAP TSG101 blk: blocks PTAP/TSG101 interaction to inhibit HIV-1 budding. Q99816. Fluorescence polarization, FITC-PTAP peptide / Tsg101 binding. Potency, µM (doses to about 115 µM), most hits filed as inhibitors. 340,000 tested, under 10 active; active = well fitted inhibition curve with a large enough effect in the main read-out, with a control signal flat, not every such curve was filed as active; inconclusive = small, poorly fitted or top-dose-only effect, or effect the other way, or a change in a side signal; inactive = no such curve, though single readings can be large or run the other way
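Fluorescence polarization binding of Tsg101 binding domain (10 uM final) to FITC-labeled PTAP peptide (50 nM final) in HEPES pH 7.5 buffer with NaCl, Tween 20, EDTA, TCEP. Compounds added before peptide; binding 20 min at RT.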
D3 ag: D3 dopamine receptor (human) agonism | D3R DiscoveRx beta-arrestin cells, luminescence, 90 min | max activation, % | actives 0.58% (n = 410,000) | AID 652048; in the data active = max activation above about 30%
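Cells at 1500/well, incubated overnight, then treated with pinned compounds (dopamine as control) for 90 min at 37 degrees C. DiscoveRx reagent added for 30 - 60 minutes at room temperature; luminescence read.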
MmCpn inh: blocks the Methanococcus maripaludis chaperonin Mm-Cpn. actives 0.031% (n = 330,000). Potency, µM (titrated, usually from 76.9 µM), usual class: inhibitors. purified Mm-Cpn ATPase, ADP Transcreener TR-FRET. AID 504842; active = well fitted inhibition curve with a large enough effect; inconclusive = small, poorly fitted or top-dose-only effect; also: nearly all actives have a fitted effect of over 80% in size
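Purified archaeal chaperonin (25 nM final) was preincubated with compound for 10 min at 37°C, then ATP (10 uM final) was added for 30 min at 37°C in Tris pH 7.4/KCl/MgCl2/DTT buffer. ADP was quantified by HTRF Transcreener TR-FRET.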
DRD3 antagonist: D3 dopamine receptor (human) antagonism | P35462 | D3R cells, DiscoveRx beta-arrestin luminescence, antagonist mode; stronger effect = lower value | max response, negative = inhibition, % | actives 2.5% (n = 360,000); in the data active = max response below about -50%; inconclusive = no clear call, values can overlap the other calls
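Cells plated overnight at 1500 cells/well, then exposed to library compounds with dopamine controls for 90 minutes at 37 degrees C. DiscoveRx reagent added for 30–60 minutes at room temperature; luminescence read, quantitative HTS format.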
Hits are given with their value; - = inactive; ? = inconclusive; . = no result given. Compounds with a hit are over-represented: about 2.9% of the library has one in this group of screens. Unless noted, calls follow the shape of the full dose curve.

SMILES	Rango release inh	Rango-impB inh	PTAP TSG101 blk	D3 ag	MmCpn inh	DRD3 antagonist
CCOC(=O)C1CCCN(CC(=O)c2ccc(F)cc2)C1 (stereo not given)	-	-	-	-	-	-66.2
CCN(C(=O)CSc1nncn1-c1ccccc1)C1CCS(=O)(=O)C1 (stereo not given)	-	-	-	-	-	-
CCOc1ccc(NC(=O)CC(C)O)cc1 (stereo not given)	.	.	.	-	.	.
COc1ccc(CNC(=O)CSc2ncc(S(=O)(=O)c3ccc(C)c(Cl)c3)c(=O)[nH]2)cc1	.	.	.	-	.	.
COc1ccc(S(=O)(=O)NCCS(=O)(=O)N2CCN(c3ccccc3F)CC2)cc1	.	.	.	-	.	.
O=S(=O)(c1cccc(F)c1)N1CCC(Oc2ccc(-n3cnnn3)cc2)CC1	.	.	.	-	.	.
Cc1cc(-c2ccc(C)c(S(=O)(=O)NCc3cccs3)c2)on1	.	.	.	-	.	.
COc1cccc(-n2nc(C(=O)NCC3CCCO3)c3ccccc3c2=O)c1 (stereo not given)	-	-	-	-	-	-
O=C(NC1CC2CCCC(C1)N2Cc1ccccc1)c1ccc([N+](=O)[O-])cc1 (stereo not given)	-	-	-	-	-	-89
CCN1C(=O)[C@@H]2[C@H](C1=O)[C@@H]1C(=O)Nc3ccccc3C(=O)N1[C@@H]2c1ccc(OC)cc1	-	-	-	35	-	-
CCOC(=O)C1(CCOc2ccccc2)CCN(Cc2ccncc2)CC1	-	-	-	-	-	-
CCCN1CCC(NC(=O)Nc2ccc(F)cc2F)CC1	-	-	-	-	-	-53
COc1cccc(CN2CCSCC2)c1OC	-	-	-	-	-	-
CCOC(=O)C1=C(Cc2ccc(OC)cc2)C(=O)c2ccccc2C1=O	?	?	-	-	-	-71.3
Cc1cc(C)c(OCCCNC2CCCC2)c(Br)c1	-	-	-	-	-	-53.1
CC1CCN(CCCCOc2ccc(F)cc2)CC1	-	-	-	-	?	-59.2
COc1ccc(S(=O)(=O)N2CCN(CCOc3ccc(Br)cc3)CC2)cc1OC	-	-	-	-	-	-
CC(C)COc1ccc(-c2nnc(-c3ccncc3)o2)cc1	?	-	-	-	-	-
O=C(C(c1ccccc1)c1ccccc1)N1CCCc2ccccc21	-	-	-	-	-	-60.8
O=C(NCCC1=CCCCC1)C1CCN(C(=O)N2CCOc3ccccc32)CC1	.	.	.	-	.	.
Clc1ccc(SCCOCCN2CCCCCC2)cc1	-	-	-	-	-	-114.7
COc1ccc(Cl)cc1NC(=O)Cn1ccn(-c2cc(C)cc(C)c2)c(=O)c1=O	.	.	.	-	.	.
COc1cccc(-c2nn(C)c3sc(C(=O)N4CCN(c5cccc(C)c5)C(C)C4)cc23)c1 (stereo not given)	.	.	.	48	.	.
COc1ccccc1N1CCN(C(c2ccc(N(C)C)cc2)c2nnnn2CCc2ccccc2)CC1 (stereo not given)	-	-	-	-	-	-51.2
COc1ccc(OCC(O)CN2CCCCCC2)cc1 (stereo not given)	-	-	.	-	-	-54
SMILES	Rango release inh	Rango-impB inh	PTAP TSG101 blk	D3 ag	MmCpn inh	DRD3 antagonist
COc1ccc(C(CC(=O)Nc2cc(Cl)c(OC)cc2OC)N2Cc3ccccc3C2=O)cc1 (stereo not given)	.	.	.	46.6	.	.
CCc1nn(CC(=O)NCCN(CC(C)C)CC(C)C)c(=O)c2cc3sc(C)cc3n12	.	.	.	-	.	.
COC(=O)C1=C(c2ccccc2)c2ccccc2S(=O)(=O)N1CC(=O)Nc1cc(C)ccc1C	.	.	.	-	.	.
CN(C)S(=O)(=O)c1cccc(NC(=S)Nc2cccc3cnccc23)c1	-	?	-	-	-	-59
Cc1ccc(NC(=O)CSc2nnnn2C)cc1S(=O)(=O)N(C)C	-	-	-	-	-	-
C/C=C(/CC[C@@H](C)[C@H]1CC[C@H]2C3=CC[C@H]4[C@H](C)[C@@H](O)CC[C@]4(C)[C@H]3CC[C@]12C)C(C)C	.	.	.	-	.	.
